Structures are written as SMILES.

The test concerns the target AMP-activated protein kinase, AMPK (Homo sapiens) (UniProt P54646+O43741+P54619+Q9UGJ0+Q9Y478+Q13131+Q9UGI9). Briefly: AMP-dependent Kinase enzyme assay. An in vitro enzyme assay that detects ADP turnover that is directly proportional to AMPK activity. This uses naive AMPK that is activated during the assay with MK-8722. It is filed as functional. The arrangement: scale not given: direction of the effect not stated beside the values. The following applies: 30 µM.
For the compound `CCC[C@H]1CN(c2cncc(C(=O)N(C)C)n2)C[C@@H]1N(C)C`, the Percent Effect amounted to 9.69%.

For `NC(=O)CCC1CCCN(Cc2cnc(N3CCCCC3)nc2)C1` (stereo not given), the Percent Effect was 7.08%.

As to `CN(CCc1ccncc1)c1cnn(C)c(=O)c1Br`, the Percent Effect is -1.01%.

Regarding `Cc1cc2n(n1)CC(CNCc1cc(C)on1)CN2` (stereo not given), the Percent Effect was -6.26%.

Consider `CNC(=O)c1[nH]nc2c1CN(c1cc(C3CCCNC3)nc(C)n1)CC2` (stereo not given), for which the Percent Effect turned out to be 18.4%.

As for `CN1CCCC1CCNC(=O)c1ccccc1-n1cnc(CN)c1` (stereo not given), the Percent Effect was 7.02%.

With `Cc1nc2cc(-c3nccn3C)nn2c(N2CCCC2)c1C`, the Percent Effect turned out to be 16.5%.

With `N#Cc1ccc(NCc2cccnc2N2CCC(C(N)=O)CC2)cn1`, the Percent Effect was determined as 2.13%.

Take `Cc1cccc(OC2CCN(Cc3ncc[nH]3)CC2)c1`: the Percent Effect is -0.938%.

For the compound `CN(C)c1ccccc1C(=O)N1CCCC(c2cccc(C(=O)O)c2)C1` (stereo not given), the Percent Effect worked out at 2.89%.

As to `COCCNc1ncnc2c1CCN(C(=O)CC1CCC(=O)N1)CC2` (stereo not given), the Percent Effect came out at 15.1%.

In the case of `CN(CCOc1ccc(C#N)cc1)CC1CC1`, the Percent Effect turned out to be 22.9%.

Regarding `CC(=O)NCc1ccc(C(=O)N2CCCc3c(F)ccc(C)c32)o1`, the Percent Effect came out at 0.928%.

As for `Cc1cc(=O)n2nc(Oc3ccc(Cl)c(C)c3)sc2n1`, the Percent Effect was -6.95%.

Regarding `Cc1nc(C2CCCN2CCOCC2CC2)no1` (stereo not given), the Percent Effect is -0.854%.

Take `CCN(C(=O)CN1CCCC1c1c(C)nn(C)c1OC)C1CC1` (stereo not given): the Percent Effect was found to be 3.98%.

Turning to `CN1CCN(CCOc2ccc(NC(=O)c3ccncc3)cc2)CC1`, the Percent Effect was determined as 0.498%.

As for `CCn1cnnc1CN(C)C(=O)c1cc(COc2cccc(F)c2)[nH]n1`, the Percent Effect is -0.905%.

`Cc1cccc(C)c1Nc1noc2c1CN(C(=O)c1ccnn1C)CC2`: the Percent Effect stood at 9.88%.

As to `COc1ccc(CCC(=O)N2CCN(c3nc(C)ns3)CC2)cc1`, the Percent Effect is -3.26%.

With `O=C(CN1CCOCC1)N(c1ccccc1)c1ccccc1`, the Percent Effect amounted to 8.05%.

`O=C(CCn1cccn1)NCCOc1ncc(Cl)cc1Cl`: the Percent Effect came out at 2.54%.

`CCCc1ccc(CN2CCC3(CCC(=O)N(C(C)C(=O)O)C3)CC2)o1` (stereo not given): the Percent Effect was found to be 31.1%.

In the case of `CN(C)c1nc2sc(C(=O)N3CCN(C(=O)OC(C)(C)C)CC3)cc2s1`, the Percent Effect amounted to 63.5%.

Take `O=C(NCCCn1cccn1)C1COCC(=O)N1Cc1ccccc1` (stereo not given): the Percent Effect is -3.92%.

`Cc1noc(C)c1CCCNC(=O)Nc1cccc([S+](C)[O-])c1` (stereo not given): the Percent Effect was determined as 4.42%.

`CCCN(CCc1ccccn1)C(=O)Cn1cc(C)cn1`: the Percent Effect is 3.83%.

In the case of `c1csc(CN(Cc2ccsc2)CC2CCCO2)n1` (stereo not given), the Percent Effect amounted to 5.59%.

`CN1CCN(c2cccc(NC(=O)NCc3csc(N(C)C)n3)c2)C1=O`: the Percent Effect is -16.7%.

For `COc1nc2c(cc1C(=O)NC(C)Cc1cc(C)n[nH]1)CCC2` (stereo not given), the Percent Effect is -15.8%.

In the case of `CCOCCNCc1cc(O)c2cc(C)ccc2n1`, the Percent Effect is -3.23%.

Turning to `Cc1nsc(C(=O)NCCc2cccs2)n1`, the Percent Effect worked out at 1.77%.

For `O=C(c1nnn(-c2ccccc2)n1)N(CCO)CCO`, the Percent Effect was 0.534%.

For the compound `CCNC(=O)c1ccc(NC(=O)N(C)Cc2cc(C)on2)cc1`, the Percent Effect stood at 16.8%.

Regarding `COc1ccccc1S(=O)(=O)N1CCN(C)[C@@H]2CS(=O)(=O)C[C@@H]21`, the Percent Effect is -1.29%.

`CC(C)Oc1ccccc1CNC(=O)N(C)C(C)CS(C)(=O)=O` (stereo not given): the Percent Effect was determined as 9.72%.

As to `CCc1nc(C)c(C(=O)N2C[C@@H](C(=O)O)[C@H](C3CC3)C2)s1`, the Percent Effect was determined as 2.29%.

`CN(CCO)Cc1cc(Cl)ccc1OCC(O)CN1CCCCCC1` (stereo not given): the Percent Effect was 0.752%.

Consider `Cc1noc(C)c1C(=O)N1CCC(c2cc3cnccc3[nH]2)CC1`, for which the Percent Effect was 16.4%.

As for `CCOc1ccccc1CCC(=O)Nc1c(C)nn(C)c1C`, the Percent Effect came to 8.9%.
